The panel holds about 83,000 compounds, 20% with a hit somewhere; the sample as a whole holds those more often.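 Single-dose data. Exposure time 48 hours. Values below 10 considered active.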 Calls of active or inactive are those of the source.
Tests used:
Assay in all cases: NCI-60 one-dose screen, 48 h (100 = growth as untreated, 0 = no growth, -100 = all killed)
DU-145 prostate = conditions: 10 µM unless noted
K-562 leukemia = conditions: 10 µM unless noted
MALME-3M melanoma = conditions: 10 µM unless noted
MDA-MB-231 breast = conditions: 10 µM unless noted
RXF 393 renal = conditions: 10 µM unless noted
SF-268 CNS = conditions: 10 µM unless noted
SF-295 CNS = conditions: 10 µM unless noted
SF-539 CNS = conditions: 10 µM unless noted
UACC-257 melanoma = conditions: 10 µM
M14 melanoma = conditions: 10 µM unless noted
HCT-15 colon = conditions: 10 µM unless noted
HT29 colon = conditions: 10 µM unless noted
SNB-75 CNS = conditions: 10 µM unless noted
SNB-19 CNS = conditions: 10 µM unless noted
U251 CNS = conditions: 10 µM unless noted
PC-3 prostate = conditions: 10 µM unless noted
SK-MEL-5 melanoma = conditions: 10 µM unless noted
LOX IMVI melanoma = conditions: 10 µM unless noted
SK-MEL-28 melanoma = conditions: 10 µM unless noted
UACC-62 melanoma = conditions: 10 µM unless noted

Measured: growth

NS(=O)(=O)Oc1ccc2nc(Nc3ccc(F)c(F)c3)ccc2c1
inactive: DU-145 prostate 92.9% | K-562 leukemia 67.6% | MALME-3M melanoma 102% | MDA-MB-231 breast 94.3% | RXF 393 renal 96.7% | SF-268 CNS 88.1% | SF-295 CNS 82.8% | SF-539 CNS 89.9% | UACC-257 melanoma 104% | M14 melanoma 87.9% | HCT-15 colon 69.6% | HT29 colon 97.3% | SNB-75 CNS 81.3% | SNB-19 CNS 102% | U251 CNS 91.9% | PC-3 prostate 90.6% | SK-MEL-5 melanoma 98.7% | LOX IMVI melanoma 85.3% | SK-MEL-28 melanoma 98.5%

COc1ccc(-c2nc(SCC(C)C)nc(N/N=C\c3cccc([N+](=O)[O-])c3)c2C#N)cc1
active: SF-539 CNS 8.02% | SNB-75 CNS -11.2%
inactive: DU-145 prostate 70.5% | K-562 leukemia 57.1% | MALME-3M melanoma 48.1% | MDA-MB-231 breast 30.5% | RXF 393 renal 18.1% | SF-268 CNS 43.6% | SF-295 CNS 52.7% | UACC-257 melanoma 89% | M14 melanoma 76.9% | HCT-15 colon 46.3% | HT29 colon 49.9% | SNB-19 CNS 38.6% | U251 CNS 13% | PC-3 prostate 55.2% | SK-MEL-5 melanoma 68.3% | UACC-62 melanoma 75.6% | SK-MEL-28 melanoma 77.7%

O=C1c2c(c3c4cc(Br)ccc4[nH]c3c3ccc4ccccc4c23)C(=O)N1CCN1CCNCC1
active: K-562 leukemia -25.7% | HCT-15 colon -87.3% | HT29 colon 8.96% | U251 CNS -47.3%
inactive: DU-145 prostate 72.1% | MALME-3M melanoma 80.5% | MDA-MB-231 breast 84.1% | RXF 393 renal 82.8% | SF-268 CNS 72.7% | SF-295 CNS 73.6% | SF-539 CNS 87.1% | UACC-257 melanoma 98.3% | M14 melanoma 87.6% | SNB-75 CNS 85% | SNB-19 CNS 77.3% | PC-3 prostate 67.2% | SK-MEL-5 melanoma 91.4% | UACC-62 melanoma 78.8% | SK-MEL-28 melanoma 95.9%

Cn1cc2c(c1)-c1c(sc3nc(-c4ccc(NC(=O)Nc5cc(C(C)(C)C)on5)cc4)cn13)CC2
inactive: DU-145 prostate 57.9% | K-562 leukemia 15.3% | MALME-3M melanoma 66.2% | MDA-MB-231 breast 49.8% | SF-268 CNS 50.5% | SF-539 CNS 22.3% | UACC-257 melanoma 93.1% | M14 melanoma 60.5% | HCT-15 colon 12.2% | HT29 colon 21.9% | SNB-19 CNS 46.7% | U251 CNS 24.3% | PC-3 prostate 38.7% | SK-MEL-5 melanoma 63.1% | UACC-62 melanoma 87.7% | LOX IMVI melanoma 16.9% | SK-MEL-28 melanoma 54.2%
active: RXF 393 renal -23.4% | SF-295 CNS -41% | SNB-75 CNS -1.5%
